The list is not random: actives were taken first. Their share in the collection is about 7.4%.
NPC1 promoter act: NPC1 promoter activation; Huh7 NPC1 promoter luciferase reporter, 24 h; Potency, µM (titrated, usually from 9.22 µM), for inactives: at the highest dose activation, usual class: activators; 2.4% of 320,000 active; further: % of control where 0% means no effect; nearly all actives have a fitted effect of over 60% in size
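Quantitative HTS used a cell-based reporter: Huh7 cells stably bearing the NPC1 promoter upstream of luciferase were treated with compounds for 24 h, and promoter activation was read as luminescence.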
FLuc counter: firefly luciferase modulation, counter-screen for miR-21 project; Potency, µM (highest dose often 57.5 µM), for inactives: at the top dose activity change, negative = inhibition, most hits filed as inhibitors; 6.9% of 360,000 active; AID 588342; purified FLuc, Km substrates, luminescence inhibition;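 further: plate controls were vehicle for no effect and reference inhibitor for full effect; nearly all actives have a fitted effect of over 55% in size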
Target sequence (P08659 whole entry, looked up): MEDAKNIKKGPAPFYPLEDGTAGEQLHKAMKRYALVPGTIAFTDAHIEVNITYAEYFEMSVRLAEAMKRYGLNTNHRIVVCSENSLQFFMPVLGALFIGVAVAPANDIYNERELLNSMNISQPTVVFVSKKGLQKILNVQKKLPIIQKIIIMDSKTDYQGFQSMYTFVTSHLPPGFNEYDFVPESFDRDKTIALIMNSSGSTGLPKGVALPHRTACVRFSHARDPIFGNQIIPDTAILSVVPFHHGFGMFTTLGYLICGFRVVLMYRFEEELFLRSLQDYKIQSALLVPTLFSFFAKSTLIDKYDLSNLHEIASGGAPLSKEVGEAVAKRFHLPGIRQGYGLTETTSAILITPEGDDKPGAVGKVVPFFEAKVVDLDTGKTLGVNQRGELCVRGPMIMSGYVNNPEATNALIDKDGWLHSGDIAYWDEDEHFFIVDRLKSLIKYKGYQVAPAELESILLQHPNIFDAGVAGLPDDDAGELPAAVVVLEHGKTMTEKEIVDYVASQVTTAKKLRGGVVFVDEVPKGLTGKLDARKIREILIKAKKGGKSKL
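Biochemical qHTS of compounds, final roughly 60 µM downward over six points, against 10 nM purified firefly luciferase using Km concentrations of substrates (10 uM D-luciferin, 10 uM ATP) in Tris acetate pH 7.5 buffer; luminescence output.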
SMN2 splice enh: SMN2 splice variant enhancement; HEK293 SMN2-luciferase splicing reporter, luminescence, 30-36 h; Potency, µM (series often up to 46.1 µM), without a hit: at the top dose activity change, positive = activation, usual class: activators; AID 1458; 2.8% of 210,000 active; further: % of control where 0% means no effect; nearly all actives have a fitted effect of over 55% in size
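HEK293 cells carry an SMN2 […]–luciferase reporter in which exon 7 inclusion puts luciferase in frame. Cells were plated 10-12 h before compound addition, then incubated 30-36 h at 37C. ONE-Glo luminescence was read; sodium butyrate at 4.5 mM final served as control.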
ELG1 genotox: inducers of genotoxicity in HEK293T ELG1-luciferase cells. AID 504466. HEK293T ELG1-luciferase reporter, luminescence, 16 h. 1.3% of 330,000 active. Potency, µM (doses to about 46 µM), inactives show at the top dose activity change, positive = activation, most hits filed as activators; further: % of control where 0% means no effect; nearly all actives have a fitted effect of over 60% in size
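16 hr compound incubation (37 °C, 5% CO2) of HEK293T cells carrying luciferase-tagged ELG1; luciferase then measured by ONE-Glo luminescence after 30 min at RT.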
Rab9 prom act: activators of Rab9 promoter; Huh7 Rab9 promoter-luciferase reporter, luminescence, 24 h; Potency, µM (titrated, usually from 9.22 µM), without a hit: at the top dose activation, negative = inhibition, usual class: activators; 2.8% of 320,000 active; further: % of control where 0% means no effect; nearly all actives have a fitted effect of over 60% in size
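Luminescence read-out: Huh7 cells stably expressing Rab9-luciferase, treated 24 h with compound at 37 °C, then lysed with luciferase reagent for 10 min at ambient before reading.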
Numbers without * were called inactive; ? = inconclusive; · = no result given; [ ] = remark or other dose. The call rests on the fitted dose curve; in most records, active means well fitted curve in the direction sought with a large enough effect; inconclusive means small, poorly fitted or top-dose-only effect, or another doubt; inactive means no such curve, though single readings can be large; an effect the other way counts as inactive or inconclusive. Potency means the concentration at half of the fitted maximal effect.

SMILES | NPC1 promoter act | FLuc counter | SMN2 splice enh | ELG1 genotox | Rab9 prom act
CCC1=C(c2ccc(C)cc2)S(=O)(=O)N=C1N1CCC(C(=O)NCc2ccc(N(C)C)cc2)CC1 | · | 1.0% | · | · | ·
CSc1nnc(-c2ccc([N+](=O)[O-])cc2)o1 | -3.7% | -2.9% | · | 10.3% | 12.4%
COc1ccc(/C=N/NC(=O)c2ccncc2)c(OC)c1 | -0.8% | ? | · | -2.1% | 2.8%
COc1ccc(NC(=O)c2nnn(Cc3nc(-c4cc(OC)c(OC)c(OC)c4)oc3C)c2C)cc1Cl | · | -10.0% | 2.0% | · | ·
CCn1nc(C)c(/C=N/NC(=O)c2nc3nc(C)cc(C)n3n2)c1C | -4.7% | 1.1% | · | -1.7% | -6.8%
COc1ccc2cc([S+]([O-])Cc3ncc(C)c(OC)c3C)nc2c1 | 15.5%[46.1 µM] | · | · | · | 13.2%[46.1 µM]
Cc1ccc(C(=O)N/N=C/c2cn(Cc3ccccc3)c3ccccc23)cn1 | 8.9% | 12µM* | · | -0.7% | 0.8%
Cc1occc1C(=O)N/N=C/c1cccnc1 | 11.7% | -22.7% | 16.0% | 14.6% | 10.0%
CC(C)OC(=O)c1c(NC(=O)c2cc3nc(-c4ccccc4)cc(C(F)(F)F)n3n2)sc2c1CCCC2 | · | -5.6% | · | · | ·
CCOc1ccc2c(c1)c(=O)c(C(=O)c1ccccc1)cn2Cc1ccccc1F | · | -7.9% | 2.8% | · | ·
O=C(Nc1ccc(F)cc1)c1csc(Cc2ccccc2)n1 | ? | 5.36µM* | 1.2% | 5.7% | ?
Nc1nc(=O)c2[nH]cnc2n1O | · | · | -6.7%[9.22 µM] | · | ·
CC1Cn2c(C(=O)NCc3cccc(Br)c3)cc3cccc(c32)S1 (configuration not stated) | · | 6.3% | · | · | ·
CCOC(=O)c1csc(N)n1 | ? | 0.849µM* | · | ? | 2.82µM*
O=C(Cn1nnc(-c2ccc3c(c2)OCO3)n1)Nc1ccccc1C(=O)O | ? | 15.1µM* | · | ? | 26.7%
O=C(/C=C/c1ccco1)NC(=S)Nc1ccccc1O | ? | ? | ? | 13.0% | 3.98µM*
O=C(NNc1c2ccccc2nc2ccccc12)c1ccccc1O | 5.4% | ? | -14.8% | -7.1% | -2.5%
CCc1ccc(-c2nc(CSCC(=O)NCc3ccco3)c(C)o2)cc1 | -14.5% | 23.9µM* | -85.1% | -5.6% | -15.7%
O=C(Cl)c1cccc([N+](=O)[O-])c1 | · | · | 12.7% | · | ·
Cc1cc(SCC#N)n2nc(C)c(-c3ccccc3)c2n1 | -3.8% | ? | -30.6% | -7.8% | -3.5%
COc1ccc(OC)c(C(=O)COC(=O)c2ccccc2O)c1 | 24.1% | 12µM* | 5.4% | 15.1% | -0.6%
COc1ccc(C(=O)NCCn2cc(SCC(=O)NCc3ccco3)c3ccccc32)cc1 | 19.7% | 16.9µM* | -50.1% | 4.9% | ?
CCN1C(=O)/C(=C/C2=Cc3ccccc3OC2C)SC1=S (configuration not stated) | -1.9% | 13.5µM* | · | 0.3% | 7.1%
Cc1ccc(N=Nc2c(N)[nH]n3c(=O)cc(-c4ccccc4)nc23)cc1 | 0.9% | 9.53µM* | -74.1% | 1.5% | -3.1%
Cc1nc(N/N=C/c2ccccn2)sc1C | -30.3% | 0.151µM* | · | 0.13µM* | -41.0%
SMILES | NPC1 promoter act | FLuc counter | SMN2 splice enh | ELG1 genotox | Rab9 prom act
COc1ccc(NC(=O)c2cc(-c3ccccc3OC)on2)cc1 | -3.2% | 9.53µM* | ? | ? | 0.2%
Cc1nc(SCc2ccc(OCCC(C)C)cc2)n[nH]1 | ? | 21.3µM* | ? | ? | ?
Cc1cccc(C)c1OCc1cc(C(=O)N2CCC(c3ccccc3)CC2)no1 | ? | ? | · | 22.9% | ?
Cc1nn(Cc2ccccc2)c(C)c1/C=N/NC(=O)c1ccccc1O | -8.4% | 7.57µM* | · | 2.4% | -8.3%
CCc1nnc(NC(=O)/C=C/c2ccco2)s1 | ? | ? | 12.6µM* | ? | 1.78µM*
Cc1cccc(CSc2cccc3cccnc23)c1 | 21.2% | 19µM* | 4.1% | ? | 24.2%
Cc1n[nH]c(=S)n(/N=C/c2cccs2)c1=O | -2.7% | 2.6% | · | -0.7% | 1.3%
CC1CN(C(=O)c2cccc(COc3ccc(Br)cc3)c2)CC(C)O1 (configuration not stated) | 1.58µM* | 4.78µM* | 3.98µM* | ? | 3.55µM*
O=c1[nH]c2ccccc2nc1Cc1ccc(Cl)cc1 | -2.8% | 1.1% | · | 3.5% | -0.8%
Cc1noc(C)c1C(=O)N1CCC2(CC1)CN(c1cccc(-c3ccccc3)c1)C2 | · | · | -64.4% | · | ·
Cn1ccnc1C[C@@](C)(O)c1ccccc1 | · | · | -11.8%[9.22 µM] | · | ·
CCOc1ccc(CNC(=O)c2cc3ccccn3n2)cc1OC | · | -11.4% | · | · | ·
O=C(Nc1cc(F)c(Br)cc1F)c1ccc(Cl)cc1 | 2.24µM* | 2.69µM* | · | ? | 1.78µM*
CCCCNC(=O)c1cccc(NC(=O)c2nsc3ccccc23)c1 | · | 4.78µM* | · | · | ·
COc1ccc(/C=C\C(=O)NCC(=O)N/N=C/c2ccc(O)cc2O)cc1 | -1.7% | ? | · | ? | -0.5%
Cc1ccn2cc(-c3ccc(O)c(O)c3)nc2c1 | ? | 3.01µM* | · | 3.26µM* | 16.7%
O=C(CCl)Nc1ccccc1C(=O)Nc1ccc2c(c1)OCO2 | 0.708µM* | -4.3% | · | 13.3% | 0.398µM*
Cc1ccc(NC(=O)C2CCN(c3cc(C)nc4c(-c5ccc(Cl)cc5)c(C)nn34)CC2)c(C)c1 | · | -2.1% | -1.7% | · | ·
C=CCSc1cc(C)nc2c(-c3ccccc3)c(C)nn12 | -3.6% | 12µM* | · | 2.7% | 1.6%
N/C(=N\OC(=O)COc1ccc(Cl)cc1)c1cccnc1 | 4.1% | ? | 19.4% | 9.0% | 1.3%
Cc1cc(Cl)ccc1NC(=O)CN1C(=O)COc2ccc(S(=O)(=O)N3CCC(C)CC3)cc21 | · | -5.2% | · | · | ·
COc1cc2c(cc1OC)CN(C(=O)c1ccncc1)CC2 | 3.7% | -0.7% | · | 0.0% | -2.0%
CCOc1cccc(/C=N/NC(=S)Nc2ccccc2[N+](=O)[O-])c1O | 4.9% | ? | -80.7% | 0.366µM* | 1.5%

High-throughput results as filed in PubChem.
